Among the data in PubChem BioAssay (NCATS) are Potency, outcome and max response values, retold here.

In assay [1] the target is Nuclear receptor subfamily 1 group I member 3 (Homo sapiens) (UniProt Q14994). In words: Primary qHTS for antagonist of constitutive androstane receptor (CAR) against the NCATS DSHEA and TCM libraries (AID 1794836). Further: series mostly up to about 40 µM. An outline of the steps:
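HepG2 cells stably carrying hCAR and a CYP2B6 luciferase reporter (2,500 cells/well) attached for 5 h, then received compounds with 48 uM CITCO for 24 h at 37C. ONE-Glo luminescence read antagonism; CellTiter-Fluor (405/540 nm) gave viability.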
Background: qHTS replaces the single test concentration by a dilution series.

Assay [2] can be described thus: KB-8-5-11 P-gp reporter qHTS against the NCATS DSHEA and TCM libraries (AID 1919977). Further: 0% is about no effect. An outline of the steps: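 P-gp-overexpressing KB-8-5-11 cells were screened in colchicine-free medium at 500 cells/well, as a titration series. Cells were exposed for 72 h at 37C. Viability was read by CellTiter-Glo luminescence after 30 min at room temperature.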
The nature of assay [3]: Viability counterscreen for antagonist of constitutive androstane receptor (CAR) against the NCATS DSHEA and TCM libraries (AID 1794837).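 Further: compound exposure lasted 24 h before viability reading; 0% is about no effect.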 An outline of the steps: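 HepG2-CYP2B6-hCAR cells, 2,500/well, were exposed 24 hr at 37C to substances together with 48 uM CITCO (final). Viability was read as CellTiter-Fluor fluorescence (Ex/Em 405/540 nm) after 1 hr.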
(In general: A counterscreen serves to expose hits that act by an unwanted route or on another target.)

Assay [4] in a line: Viability counterscreen for agonist of constitutive androstane receptor (CAR) against the NCATS DSHEA and TCM libraries (AID 1794838).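 Further: HepG2 cells with CYP2B6 reporter and hCAR plus 0.75 µM PK11195 antagonist; 0% is about no effect.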 An outline of the steps: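 HepG2-CYP2B6-hCAR cells (2,500/well) treated 24 h at 37C with compounds plus 0.75 uM PK11195; viability read by CellTiter-Fluor fluorescence, Ex/Em 405/540 nm.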
Assay [5] concerns the target Nuclear receptor subfamily 1 group I member 3 (Homo sapiens) (UniProt Q14994). Kind of assay: Primary qHTS for agonist of constitutive androstane receptor (CAR) against the NCATS DSHEA and TCM libraries (AID 1794839).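 Further: HepG2 cells expressing human CAR with a CYP2B6 reporter plus PK11195 antagonist; 0% is about no effect.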 The note with it: Potency: CAR antagonist co-added at 0.75 µM unless noted. The procedure, abridged:
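HepG2-CYP2B6-hCAR cells, 2,500/well, attached 5 h, then dosed with 0.75 µM PK11195 (final) for 24 h at 37 °C. Luciferase luminescence read (ONE-Glo); CellTiter-Fluor viability (Ex/Em 405/540 nm) in same wells; CITCO positive control.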

The nature of assay [6]: HepG2 viability counterscreen (readout 2: ATP content) against the NCATS DSHEA and TCM libraries (AID 1794840). Further: 0% is about no effect. The procedure, abridged:
(§1)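 HepG2 cells, 1,000/well, attached ~4 h, then exposed ~24 h at 37C to substances. Protease activity read by fluorescence of 25 uM GF-AFC (Ex/Em 380/510 nm) after 30 min; ATP then by CellTiter-Glo luminescence.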

Assay [7] in a line: HepG2 viability counterscreen (readout 1: protease activity) against the NCATS DSHEA and TCM libraries (AID 1794841).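 Further: cells exposed to compounds for about 24 h before the protease read; 0% is about no effect.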 An outline of the steps:
as §1

In assay [8] the target is Cytochrome P450 3A4 (Homo sapiens) (UniProt P08684). In words: qHTS for inhibitors of CYP3A4 against the NCATS DSHEA and TCM libraries (AID 1919971). Further: potency means the concentration at half of the fitted maximal effect. The procedure, abridged:
(§2)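 Substances were tested against enzyme with a pro-luciferin substrate; minus-enzyme wells served as background. After NADPH-initiated oxidation (30-45 min, RT), light was generated with P450-Glo reagent.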

Assay [9] concerns the target Cytochrome P450 2D6 (Homo sapiens) (UniProt P10635). In words: qHTS for inhibitors of CYP2D6 against the NCATS DSHEA and TCM libraries (AID 1919972). Further: potency means the concentration at half of the fitted maximal effect. An outline of the steps:
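qHTS, concentration–response format with most substances from 19.5 nM. CYP2D6 + pro-luciferin substrate, 15 min with compound, then 1x NADPH regen, 30–45 min RT dark. Glo detection 30 min, luminescence. Quinidine control.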

In assay [10] the target is Cytochrome P450 2C9 (Homo sapiens) (UniProt P11712). Kind of assay: qHTS for inhibitors of CYP2C9 against the NCATS DSHEA and TCM libraries (AID 1919973). Further: potency means the concentration at half of the fitted maximal effect. An outline of the steps: as §2
Assay [11] concerns the target Cytochrome P450 2C19 (Homo sapiens) (UniProt P33261). Kind of assay: qHTS for inhibitors of CYP2C19 against the NCATS DSHEA and TCM libraries (AID 1919974).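 Further: luminescence from luciferin released by CYP2C19 oxidation of a pro-luciferin substrate; on the % scale 0 is the no-effect control and ±100 the full control effect.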 An outline of the steps:
as §2

The nature of assay [12]: KB-3-1 P-gp reporter qHTS against the NCATS DSHEA and TCM libraries (AID 1919975). Further: 0% is about no effect. The procedure, abridged:
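Parental KB-3-1 cells, 500 cells/well, in DMEM with 10% FBS, exposed 72 h at 37 C to compounds in concentration-response. Viability read by CellTiter-Glo luminescence after 30 min at room temperature.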

Assay [13] has as its target Cytochrome P450 1A2 (Homo sapiens) (UniProt P05177). In words: qHTS for inhibitors of CYPIA2 against the NCATS DSHEA and TCM libraries (AID 1919976). Further: potency means the concentration at half of the fitted maximal effect. The procedure, abridged:
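Luminescence read-out: pro-luciferin converted to D-luciferin by CYP1A2, detected with P450-Glo reagent after 30 min RT. Enzyme plus substrate got compounds for 15 min RT; NADPH regeneration solution (final 1x) started a 30-45 min reaction, light-protected.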

Assay [14] in a line: qHTS Counterscreen for compound interference against the NCATS DSHEA and TCM libraries (AID 1919978).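 Further: compounds preincubated with 1 µM D-luciferin or buffer before detection reagent; % of control where 0% means no effect.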 The note with it: firefly luciferase detection reagent interference, luminescence. An outline of the steps: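 Firefly luciferase detection reagent was added after compounds (19.5 nM–39.8 uM final) had been incubated 15 min at room temperature with 1 uM D-luciferin or with 100 mM phosphate buffer alone. Luminescence was read after 30 min at room temperature.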

Assay [15] is described as follows: Dual reporter qHTS for agonist of Pregnane X Receptor (hPXR) against the NCATS DSHEA and TCM libraries: Fluorescence readout (AID 1920058). Further: 0% is about no effect. An outline of the steps: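 Fluorescence read-out for cell viability: CellTiter-Fluor, 1 h at 37 °C, Ex/Em 405/540 nm. This followed ~24 h treatment of hPXR-Luc HepG2 cells with substances in agonist mode.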
Assay [16] deals with Nuclear receptor subfamily 1 group I member 2 (Homo sapiens) (UniProt O75469). Kind of assay: Dual reporter qHTS for agonist of Pregnane X Receptor (hPXR) against the NCATS DSHEA and TCM libraries: Luminescence readout (AID 1920059). Further: potency means the concentration at half of the fitted maximal effect. The procedure, abridged:
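hPXR-LucHepG2 cells in phenol red-free DMEM with 5% charcoal-stripped FBS, 2000 cells/well, attached 5 h, then exposed 24 h at 37C to compounds; rifampicin as positive agonist control (2.8 nM–92 uM). Luciferase luminescence read.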

The target is the same in assay [17]. In words: Dual reporter qHTS for antagonist of Pregnane X Receptor (hPXR) against the NCATS DSHEA and TCM libraries: Luminescence Readout (AID 1920060).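 Further: HepG2 cells carrying hPXR luciferase reporter stimulated with rifampicin at 2 µM; 0% is about no effect.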 An outline of the steps: (§3)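 Antagonist mode: rifampicin 2 uM final co-added with compounds to hPXR-LucHepG2 cells for 24 h at 37C. Viability by CellTiter-Fluor, Ex/Em 405/540 nm, 1 h; reporter by ONE-Glo luminescence.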

The nature of assay [18]: Dual reporter qHTS for antagonist of Pregnane X Receptor (hPXR) against the NCATS DSHEA and TCM libraries: Fluorescence Readout (AID 1920061). Further: 0% is about no effect. The procedure, abridged: as §3
Assay [19] in a line: S16 Schwann cell PMP22 intronic element firefly luciferase assay (AID 624032).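 Further: series mostly up to about 58 µM; plate controls were DMSO for no effect and PTC124 positive control mean for full effect; nearly all actives have a fitted effect of over 30% in size.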 The procedure, abridged: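 Rat S16 Schwann cells stably carrying a PMP22 intronic element-driven Fluc reporter were seeded overnight, then exposed to compounds for 24 h at 37 °C. Luminescence was normalized to PTC124 (positive control) and DMSO (0% activity).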

Values without a mark were called inactive. Results filed as inconclusive are left out. Activity calls are given as the source filed them. The call rests on the fitted dose curve; in most records, active means well fitted curve in the direction sought with a large enough effect; inconclusive means small, poorly fitted or top-dose-only effect, or another doubt; inactive means no such curve, though single readings can be large; an effect the other way counts as inactive or inconclusive.

Sequence of Cytochrome P450 2D6 (Homo sapiens) (P10635 whole entry, looked up): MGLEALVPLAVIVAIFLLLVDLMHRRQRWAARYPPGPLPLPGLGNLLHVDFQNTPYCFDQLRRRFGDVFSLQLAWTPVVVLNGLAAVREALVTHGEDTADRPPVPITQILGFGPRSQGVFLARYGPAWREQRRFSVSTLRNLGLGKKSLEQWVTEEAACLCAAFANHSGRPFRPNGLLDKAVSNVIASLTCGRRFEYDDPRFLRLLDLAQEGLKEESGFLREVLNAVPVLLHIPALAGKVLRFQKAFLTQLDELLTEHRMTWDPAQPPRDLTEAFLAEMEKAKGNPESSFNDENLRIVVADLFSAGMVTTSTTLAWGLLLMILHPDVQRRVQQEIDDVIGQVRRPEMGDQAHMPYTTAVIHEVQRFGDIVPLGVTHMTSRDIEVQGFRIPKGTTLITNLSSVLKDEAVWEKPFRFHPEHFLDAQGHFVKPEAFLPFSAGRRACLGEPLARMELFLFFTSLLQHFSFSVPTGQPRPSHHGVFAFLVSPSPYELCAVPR
Sequence of Cytochrome P450 1A2 (Homo sapiens) (P05177 whole entry, looked up): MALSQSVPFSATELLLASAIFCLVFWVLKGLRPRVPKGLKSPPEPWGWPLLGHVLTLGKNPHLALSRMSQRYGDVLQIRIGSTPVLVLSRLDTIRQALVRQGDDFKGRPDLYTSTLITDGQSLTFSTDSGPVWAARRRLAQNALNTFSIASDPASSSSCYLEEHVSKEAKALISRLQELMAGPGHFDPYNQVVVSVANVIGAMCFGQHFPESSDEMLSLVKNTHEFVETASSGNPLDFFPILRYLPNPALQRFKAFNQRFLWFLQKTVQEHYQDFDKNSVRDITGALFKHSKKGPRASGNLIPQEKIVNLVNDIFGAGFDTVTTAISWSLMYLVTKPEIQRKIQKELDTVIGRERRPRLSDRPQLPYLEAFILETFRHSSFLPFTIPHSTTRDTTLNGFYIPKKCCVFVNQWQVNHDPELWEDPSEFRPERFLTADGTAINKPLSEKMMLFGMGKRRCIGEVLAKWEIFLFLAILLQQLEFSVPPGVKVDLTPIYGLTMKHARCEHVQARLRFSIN
Sequence of Nuclear receptor subfamily 1 group I member 3 (Homo sapiens) (Q14994 whole entry, looked up): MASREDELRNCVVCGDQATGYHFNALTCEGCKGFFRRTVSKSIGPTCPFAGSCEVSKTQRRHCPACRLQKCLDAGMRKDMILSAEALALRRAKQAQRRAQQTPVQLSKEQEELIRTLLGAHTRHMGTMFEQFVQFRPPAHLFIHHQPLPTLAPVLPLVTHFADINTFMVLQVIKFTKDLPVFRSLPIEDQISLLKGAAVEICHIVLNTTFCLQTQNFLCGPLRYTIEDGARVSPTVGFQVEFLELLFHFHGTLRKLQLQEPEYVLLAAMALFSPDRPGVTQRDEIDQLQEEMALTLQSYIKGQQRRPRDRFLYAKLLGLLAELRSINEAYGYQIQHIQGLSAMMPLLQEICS
Sequence of Nuclear receptor subfamily 1 group I member 2 (Homo sapiens) (O75469 whole entry, looked up): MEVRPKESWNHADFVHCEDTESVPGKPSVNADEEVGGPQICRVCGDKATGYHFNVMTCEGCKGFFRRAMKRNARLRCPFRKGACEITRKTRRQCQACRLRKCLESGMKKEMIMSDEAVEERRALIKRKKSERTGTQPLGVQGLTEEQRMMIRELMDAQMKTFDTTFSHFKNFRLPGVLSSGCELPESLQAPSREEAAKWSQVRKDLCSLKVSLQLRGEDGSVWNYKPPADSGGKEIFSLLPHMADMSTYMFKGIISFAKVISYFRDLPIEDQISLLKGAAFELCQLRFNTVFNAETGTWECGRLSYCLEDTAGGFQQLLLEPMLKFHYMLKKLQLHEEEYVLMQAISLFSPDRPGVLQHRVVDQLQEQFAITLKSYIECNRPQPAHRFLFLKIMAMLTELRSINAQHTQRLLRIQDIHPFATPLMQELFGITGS
Sequence of Cytochrome P450 2C9 (Homo sapiens) (P11712 whole entry, looked up): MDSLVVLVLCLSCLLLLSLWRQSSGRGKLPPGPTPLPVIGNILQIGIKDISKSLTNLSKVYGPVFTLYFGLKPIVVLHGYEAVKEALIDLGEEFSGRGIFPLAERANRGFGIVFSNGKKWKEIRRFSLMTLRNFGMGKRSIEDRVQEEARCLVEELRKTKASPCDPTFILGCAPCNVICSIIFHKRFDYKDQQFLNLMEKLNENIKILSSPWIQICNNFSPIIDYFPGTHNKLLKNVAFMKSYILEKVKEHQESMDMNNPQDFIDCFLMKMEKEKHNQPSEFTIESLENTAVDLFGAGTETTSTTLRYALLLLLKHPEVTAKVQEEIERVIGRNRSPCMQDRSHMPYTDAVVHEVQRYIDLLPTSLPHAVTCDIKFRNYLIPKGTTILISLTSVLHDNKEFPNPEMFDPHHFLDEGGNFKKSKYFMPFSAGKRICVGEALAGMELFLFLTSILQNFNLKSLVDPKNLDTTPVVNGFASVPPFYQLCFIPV
Sequence of Cytochrome P450 3A4 (Homo sapiens) (P08684 whole entry, looked up): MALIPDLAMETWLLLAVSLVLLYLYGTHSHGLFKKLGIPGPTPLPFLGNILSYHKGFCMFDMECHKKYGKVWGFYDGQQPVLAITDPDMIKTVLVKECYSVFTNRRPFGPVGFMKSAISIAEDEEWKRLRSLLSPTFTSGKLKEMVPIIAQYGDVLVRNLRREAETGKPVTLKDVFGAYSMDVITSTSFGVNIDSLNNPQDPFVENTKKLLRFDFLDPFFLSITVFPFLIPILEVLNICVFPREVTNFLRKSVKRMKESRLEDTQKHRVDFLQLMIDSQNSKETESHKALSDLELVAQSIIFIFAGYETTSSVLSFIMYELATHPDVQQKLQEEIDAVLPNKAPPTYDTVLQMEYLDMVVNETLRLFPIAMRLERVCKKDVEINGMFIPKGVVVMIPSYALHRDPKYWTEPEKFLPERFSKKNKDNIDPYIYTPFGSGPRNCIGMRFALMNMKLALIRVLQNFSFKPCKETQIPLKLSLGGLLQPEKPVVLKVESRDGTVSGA
Sequence of Cytochrome P450 2C19 (Homo sapiens) (P33261 whole entry, looked up): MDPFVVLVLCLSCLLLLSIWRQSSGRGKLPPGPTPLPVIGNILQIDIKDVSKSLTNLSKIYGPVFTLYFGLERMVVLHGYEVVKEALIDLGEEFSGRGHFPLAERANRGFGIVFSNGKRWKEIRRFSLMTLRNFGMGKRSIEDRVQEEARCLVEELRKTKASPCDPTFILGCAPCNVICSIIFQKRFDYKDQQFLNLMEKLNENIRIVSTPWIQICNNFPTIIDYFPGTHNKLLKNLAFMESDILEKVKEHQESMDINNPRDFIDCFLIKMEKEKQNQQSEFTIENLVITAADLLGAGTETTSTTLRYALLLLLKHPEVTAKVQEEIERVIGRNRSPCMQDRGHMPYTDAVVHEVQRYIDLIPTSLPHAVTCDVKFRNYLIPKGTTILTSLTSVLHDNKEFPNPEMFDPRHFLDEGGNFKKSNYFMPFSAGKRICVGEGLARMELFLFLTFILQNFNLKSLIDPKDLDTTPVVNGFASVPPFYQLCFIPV

Consider `CCC(/C=C/[C@@H](C)[C@H]1CCC2C3CC=C4C[C@@H](O)CC[C@]4(C)C3CC[C@@]21C)C(C)C` (stereo partly drawn), for which the Potency result in assay [1] and in assay [2] was “inactive” throughout.
As for `OC[C@H]1O[C@@H](OC[C@H]2O[C@@H](OC/C=C/c3ccccc3)[C@H](O)[C@@H](O)[C@@H]2O)[C@@H](O)[C@@H]1O`, the Potency result in [1] and in assay [2] was “inactive” in each case.
Regarding `O=C(O[C@@H]1Cc2c(O)cc(O)cc2O[C@@H]1c1ccc(O)c(O)c1)c1cc(O)c(O)c(O)c1`, the Potency entry in assay [1] and in assay [2] was “inactive” each time.
As to `CC(=O)O[C@H]1[C@H](O[C@H]2CC[C@]34C[C@]35CC[C@]3(C)[C@@H]([C@@]6(C)CC[C@@H](C(C)(C)O)O6)[C@@H](O)C[C@@]3(C)[C@@H]5C[C@H](O[C@@H]3O[C@H](CO)[C@@H](O)[C@H](O)[C@H]3O)[C@H]4C2(C)C)OC[C@@H](O)[C@@H]1O`, the Potency entry in [1] and in [2] was “inactive” each time.
On to `C=C1C[C@@]23CC[C@H]4[C@@](C)(CCC[C@@]4(C)C(=O)O[C@@H]4O[C@H](CO)[C@@H](O)[C@H](O)[C@H]4O[C@@H]4O[C@H](CO)[C@@H](O)[C@H](O)[C@H]4O)[C@@H]2CC[C@]1(O[C@@H]1O[C@H](CO)[C@@H](O)[C@H](O)[C@H]1O[C@@H]1O[C@H](CO)[C@@H](O)[C@H](O)[C@H]1O)C3`, for which the Potency entry in [1] and in [2] was “inactive” each time.
For the compound `Cc1ccc(O)c(O)c1`, the Potency result in assay [1] is “inactive”.
Turning to `O=c1c(O[C@@H]2O[C@H](CO)[C@H](O)[C@H](O)[C@H]2O)c(-c2ccc(O)c(O)c2)oc2cc(O)cc(O)c12`, the Potency result in assay [1] and in assay [2] was “inactive” in each case.
Take `COC(=O)C1=CO[C@@H](C)[C@@H]2CN3CC[C@@]4(C(=O)Nc5ccccc54)[C@@H]3CC12` (stereo partly drawn): the Potency entry in assay [1], in [5], in [9], in assay [10], in [11] and in [13] was “inactive” in each case. In addition, the Potency entry in assay [2] was “inactive”. In addition, the compound was classed as inactive in assay [3], in assay [4], in assay [6], in assay [7], in [12] and in [15]. The compound was classed as inactive in assay [17] and in assay [18]. For the same compound, the Potency is 14.1 µM (active) in [8] and 10 µM (active) in assay [16]. Also, the max response in [14] is 3.44%.
With `O=C(/C=C/c1ccc(O)c(O)c1)O[C@H]1[C@H](O)C[C@](O)(C(=O)O)C[C@H]1OC(=O)/C=C/c1ccc(O)c(O)c1`, the Potency entry in assay [1] and in [2] was “inactive” in each case.
Consider `O=c1cc(-c2ccc(O)cc2)oc2cc(O[C@H]3OC(CO)C(O)C(O)C3O)cc(O)c12` (stereo partly drawn), for which the Potency entry in assay [1] and in assay [2] was “inactive” each time.
Consider `O=C(O)[C@H]1O[C@@H](Oc2c(-c3ccc(O)c(O)c3)oc3cc(O)cc(O)c3c2=O)[C@H](O)[C@@H](O)[C@@H]1O`, for which the Potency entry in assay [1] and in assay [2] was “inactive” throughout.
As to `COc1ccc(-c2coc3cc(O[C@@H]4O[C@H](CO)[C@@H](O)[C@H](O)[C@H]4O)ccc3c2=O)cc1`, the Potency entry in [1] is “inactive”.
In the case of `O=C(OC[C@H]1O[C@@H](OC(=O)c2cc(O)c(O)c(O)c2)[C@H](OC(=O)c2cc(O)c(O)c(O)c2)[C@@H](OC(=O)c2cc(O)c(O)c(O)c2)[C@@H]1O)c1cc(O)c(O)c(O)c1`, the Potency entry in [1] and in [2] was “inactive” throughout.
Turning to `O=c1ccc2ccc(O)cc2o1`, the Potency entry in assay [1] and in [2] was “inactive” each time.
Regarding `O=C(/C=C/c1ccc(O)c2c1[C@H](C(=O)O)[C@@H](c1ccc(O)c(O)c1)O2)O[C@H](Cc1ccc(O)c(O)c1)C(=O)O`, the Potency entry in [1] and in assay [2] was “inactive” throughout.
As for `COc1cc2c(cc1O)CC1NCCc3cc(OC)c(OC)c-2c31` (stereo not drawn), the Potency entry in assay [1], in assay [5], in assay [2] and in assay [16] was “inactive” in each case. The outcome in assay [3], in assay [4], in assay [6], in assay [7], in assay [12] and in assay [15] was inactive. In addition, the compound was called inactive in [17] and in assay [18]. In addition, the Potency was 6.31 µM (active) in assay [9] and 15.8 µM (active) in assay [13]. Also, the max response in assay [14] is -2.18%.
For the compound `CCCCCCCCCCCCCCCCCCCC(=O)O`, the Potency result in assay [1], in assay [5], in [8], in [9], in [2] and in [16] was “inactive” throughout. The result in [3], in [4], in [6], in assay [7], in assay [12] and in assay [15] was inactive. The outcome in assay [17] and in assay [18] was inactive. In addition, the Potency in assay [10] is 15.8 µM (active); in assay [13], 22.4 µM (active). Further, the max response in [14] is 0.104%.
`O=C(/C=C/c1ccc(O)c(O)c1)OC1[C@H](O)CC(O)(C(=O)O)C[C@@H]1O` (stereo partly drawn): the Potency entry in assay [1] and in assay [2] was “inactive” throughout.
On to `C[S+](CC[C@H](N)C(=O)O)C[C@H]1O[C@@H](n2cnc3c(N)ncnc32)[C@H](O)[C@@H]1O` (stereo partly drawn), for which the Potency entry in [19], in assay [1] and in assay [2] was “inactive” in each case.
Regarding `C=C1C[C@@]23CC[C@H]4[C@](C)(CCC[C@]4(C)C(=O)O[C@@H]4O[C@H](CO)[C@@H](O)[C@H](O)[C@H]4O)[C@@H]2CC[C@]1(O[C@H]1O[C@@H](CO)[C@H](O)[C@@H](O)[C@@H]1O)C3`, the Potency result in assay [1] and in assay [2] was “inactive” each time.
